Assay results from PubChem BioAssay (NCI).
This is part of a sample that, as a whole, favours compounds with a hit. Of some 83,000 tested, about 20% had one in any assay.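 Treatment: one concentration, 48 hours, 96-well format. Scoring: percent growth, with anything below 10 considered active.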 Unmarked numbers belong to inactive results. Activity calls are given as the source filed them.

Experiments:
Assay in all cases: NCI-60 one-dose screen, 48 h (100 = growth as untreated, 0 = no growth, -100 = all killed)
Details in all cases: 10 µM unless noted
NCI-H23 lung = test system: NCI-H23 lung
NCI-H226 lung = test system: NCI-H226 lung
HOP-62 NSCLC = test system: HOP-62 NSCLC
NCI-H460 lung = test system: NCI-H460 lung
HOP-92 NSCLC = test system: HOP-92 NSCLC
A549/ATCC NSCLC = test system: A549/ATCC NSCLC
786-0 renal = test system: 786-0 renal
DU-145 prostate = test system: DU-145 prostate
K-562 leukemia = test system: K-562 leukemia
RXF 393 renal = test system: RXF 393 renal
SF-268 CNS = test system: SF-268 CNS
SF-295 CNS = test system: SF-295 CNS
SF-539 CNS = test system: SF-539 CNS
UACC-257 melanoma = test system: UACC-257 melanoma
M14 melanoma = test system: M14 melanoma
NCI-H322M lung = test system: NCI-H322M lung
NCI-H522 lung = test system: NCI-H522 lung
COLO 205 colon = test system: COLO 205 colon
MALME-3M melanoma = test system: MALME-3M melanoma
MDA-MB-231 breast = test system: MDA-MB-231 breast

Compound	growth (NCI-H23 lung)	growth (NCI-H226 lung)	growth (HOP-62 NSCLC)	growth (NCI-H460 lung)	growth (HOP-92 NSCLC)	growth (A549/ATCC NSCLC)	growth (786-0 renal)	growth (DU-145 prostate)	growth (K-562 leukemia)	growth (RXF 393 renal)	growth (SF-268 CNS)	growth (SF-295 CNS)	growth (SF-539 CNS)	growth (UACC-257 melanoma)	growth (M14 melanoma)	growth (NCI-H322M lung)	growth (NCI-H522 lung)	growth (COLO 205 colon)	growth (MALME-3M melanoma)	growth (MDA-MB-231 breast)
C1=C(c2ccccc2)c2ccccc2C1	98.5%	96.3%	94%	99.5%	74.8%	106%	86.4%	109%	88.3%	106%	96.6%	91%	99.5%	133%	92.2%	–	–	–	–	–
O=C(/C=C/C(Cl)(Cl)Cl)Nc1ccc(Cl)cc1	81.5%	–	125%	115%	82.1%	–	109%	97.7%	65.7%	87%	112%	115%	103%	102%	105%	126%	-51.6% (active)	98.6%	121%	113%
O=C1C(=O)c2cc([N+](=O)[O-])ccc2-c2ccccc21	-71.8% (active)	–	-93.3% (active)	16.4%	–	-52.2% (active)	-96.7% (active)	-99.2% (active)	-9.39% (active)	-97.2% (active)	-84.4% (active)	-82.2% (active)	-93% (active)	-94.5% (active)	–	96.9%	–	-56.9% (active)	-82.7% (active)	-50.6% (active)
O=C1Nc2ccc(Br)cc2C1=O	97.5%	–	100%	102%	103%	–	109%	99.5%	87.2%	119%	93.6%	99.1%	98.3%	–	98.4%	102%	99.8%	106%	102%	96.7%
CCCCCCCCCCCCNCCCc1ccccc1	89.2%	–	95%	83.9%	–	–	69.4%	84%	2.28% (active)	–	80.6%	102%	69.6%	82%	52%	91.1%	63.6%	-50.8% (active)	82.5%	61.3%
CC(C)(C)c1ccc(CCO)cc1	97.5%	–	97.5%	–	100%	103%	98.2%	114%	91.3%	117%	104%	88.7%	88.6%	97.2%	104%	84.5%	85.4%	110%	82.5%	102%
Cc1cc(C)c(C#N)c(Sc2nc(C)c([N+](=O)[O-])c(C)c2C#N)n1	60.2%	–	72.8%	89.9%	-1.8% (active)	77%	103%	41.7%	14.5%	55.2%	81.6%	84.1%	49.5%	–	54.2%	83.6%	–	37.8%	36.1%	91.4%
N#CC(I)CS(=O)(=O)c1ccccc1 (stereo not drawn)	101%	–	98.6%	114%	94.5%	–	107%	100%	80.6%	81.8%	86.8%	115%	95.6%	73.1%	–	124%	-80.6% (active)	-27.5% (active)	-22.4% (active)	98.3%
CC1(C)OC2C(COC(c3ccccc3)(c3ccccc3)c3ccccc3)OC(c3c[nH]c4c(N)ncnc34)C2O1 (stereo not drawn)	62.9%	–	81.6%	41.1%	59.5%	44.7%	62.8%	–	32.4%	79%	57.4%	57.9%	90%	74.9%	–	71.3%	55.9%	68.3%	93.5%	75.7%
CC(=O)N1CC(=O)NC1=S	98.3%	–	97.7%	103%	102%	94.9%	102%	105%	97.4%	104%	98.2%	102%	101%	90.4%	95.1%	102%	92.2%	–	95%	98.3%
Clc1ccc(Cc2nc3ccccc3s2)cc1	89.3%	–	115%	105%	122%	96.4%	109%	98.6%	98.1%	112%	88.5%	91.5%	106%	97.7%	98.2%	89.2%	99.1%	117%	–	74%
COc1cccc2c1C(=O)c1c(O)c3c(c(O)c1C2=O)C[C@@](O)(C(=O)CO)C[C@@H]3OC1CC(OC(C)=O)C(OC(C)=O)C(C)O1 (stereo partly drawn)	–	-73.3% (active)	-25.6% (active)	-56.2% (active)	-28.9% (active)	-44.6% (active)	-17.3% (active)	-50.9% (active)	-34.2% (active)	-31.3% (active)	-22.3% (active)	-30.2% (active)	-34.4% (active)	-27.7% (active)	-12.5% (active)	-12.8% (active)	-34% (active)	-6.8% (active)	-83% (active)	9.19% (active)
O=C1C=CC(=O)N1C1CCCCCCCCCCC1	89.9%	–	101%	–	–	91.6%	94.6%	88.1%	-2.11% (active)	64%	100%	90.8%	98.5%	66.6%	80.8%	95.3%	7.03% (active)	52.4%	72.9%	99.8%
Nc1ccc(Oc2ccccc2)c(Cl)c1	108%	–	86.6%	106%	82.6%	94.6%	84.9%	104%	115%	100%	93%	92.1%	91.7%	94.7%	–	86.3%	108%	96.2%	–	111%
O=C(c1ccccc1)C(Br)C(Br)c1ccccc1 (stereo not drawn)	104%	–	103%	103%	46%	99.2%	–	94.7%	6.6% (active)	33.6%	102%	82.4%	108%	17.3%	2.17% (active)	–	–	6.72% (active)	-3.62% (active)	112%
COc1ccc(NC(=O)/C(=C/N2C(=O)/C(=C/c3ccc(OC)c(OC)c3)NC2=S)C(C)=O)cc1	64.5%	–	58.4%	–	3.15% (active)	63.8%	99.2%	96.4%	–	85.6%	78.3%	93.9%	85.1%	60%	53.8%	71.1%	46.8%	107%	–	73%
O=C1C=C(Cl)C(=O)c2ccccc21	99.6%	–	84.5%	101%	–	–	110%	118%	24.2%	–	93.2%	97.4%	109%	96.2%	107%	88.8%	11%	93.2%	85.1%	69.1%
CC(C)c1ccc(Nc2n[nH]c(=S)s2)cc1	87.1%	–	99.4%	114%	82.6%	101%	96.8%	104%	95.5%	109%	107%	90.4%	104%	–	93.5%	102%	–	116%	102%	89.1%
O=[N+]([O-])c1ccc(N2CCN(Cc3ccccc3)CC2)c2c1no[n+]2[O-]	13%	–	-31.7% (active)	-70.8% (active)	25.6%	–	-4.19% (active)	26.8%	-43.5% (active)	-5.34% (active)	-1.56% (active)	6.45% (active)	0.0788% (active)	55.9%	30.3%	69.7%	-74.1% (active)	-88.2% (active)	13.5%	-3.1% (active)
